Several values for one entry are separate records, joined by “and”; a condition that tells them apart may be missing. Equal values may be shown once. Compounds without any hit were thinned out: in the full panel of roughly 83,000, 20% have a hit.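 Cell lines were cultured in 96-well plates, exposed to a single compound concentration, and assessed for percent growth 48 hours later.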 Values without a mark were called inactive. Activity calls are given as the source filed them. The calls were made as follows: active = growth percent below 10; inactive = the rest.

Some test systems named below: HCT-15 colon; HT29 colon; SNB-75 CNS; U251 CNS; PC-3 prostate; SK-MEL-5 melanoma; UACC-62 melanoma; LOX IMVI melanoma; SK-MEL-28 melanoma; SN12C renal; TK-10 renal; ACHN renal; CAKI-1 renal; A498 renal; HL-60(TB) leukemia; CCRF-CEM leukemia; SK-MEL-2 melanoma; EKVX NSCLC; SNB-19 CNS; UO-31 renal.
What all share (assay): NCI-60 one-dose screen, 48 h (100 = growth as untreated, 0 = no growth, -100 = all killed)
Holding throughout (conditions): 10 µM unless noted

Take `Cc1ccc(C(=O)O[C@H](C(=O)O)[C@H](OC(=O)c2ccc(C)cc2)C(=O)O)cc1`: the growth in the experiment with HCT-15 colon is 101%; with HT29 colon it was 98%; in the experiment with SNB-75 CNS, 103%; in the experiment with U251 CNS, 97.8%; in the experiment on PC-3 prostate it was 101%; with SK-MEL-5 melanoma it was 105%. Besides, the growth was 104% in the experiment on UACC-62 melanoma; 97% in the experiment on LOX IMVI melanoma; 109% in the experiment with SK-MEL-28 melanoma; 102% in the experiment on SN12C renal; 105% in the experiment with TK-10 renal; 106% in the experiment with ACHN renal. Moreover, the growth with CAKI-1 renal is 102%; with A498 renal, 120%; in the experiment on HL-60(TB) leukemia, 95.4%; in the experiment with CCRF-CEM leukemia, 105%.

As to `c1ccc(CCN2CCCCC2)nc1`, the growth with HCT-15 colon is 74.1%; with HT29 colon, 95.8%; in the experiment on SNB-75 CNS, 78.8%; in the experiment with U251 CNS, 107%; in the experiment on PC-3 prostate it was 84.8%; in the experiment on SK-MEL-5 melanoma it was 115%. Besides, the growth in the experiment with UACC-62 melanoma was 97.9%; with LOX IMVI melanoma, 107%; in the experiment on SK-MEL-28 melanoma, 104%; in the experiment on SK-MEL-2 melanoma, 111%; in the experiment with EKVX NSCLC, 102%; in the experiment on SN12C renal it was 93.5%. The growth is 103% in the experiment on TK-10 renal; 91.6% in the experiment on ACHN renal; 89.4% in the experiment on CAKI-1 renal; 107% in the experiment on A498 renal; 78.4% in the experiment on HL-60(TB) leukemia.

As to `O=C(O)C(O)c1ccc(Cl)cc1` (stereo not drawn), the growth was 102% with HCT-15 colon; 116% and 104% in the experiment with HT29 colon; 106% and 108% in the experiment with SNB-19 CNS; 106% and 100% in the experiment on U251 CNS; 92.7% and 103% in the experiment on PC-3 prostate; 81.4% and 106% with SK-MEL-5 melanoma. The growth in the experiment with UACC-62 melanoma is 103% and 106%; with LOX IMVI melanoma, 101% and 106%; in the experiment with SK-MEL-28 melanoma it was 106% and 109%; in the experiment with SK-MEL-2 melanoma, 106% and 118%; with EKVX NSCLC, 102% and 120%; with SN12C renal it was 100% and 107%. The growth with TK-10 renal is 99% and 105%; with ACHN renal, 112% and 108%; in the experiment with CAKI-1 renal, 97.6% and 104%; in the experiment with A498 renal, 102% and 106%; in the experiment with HL-60(TB) leukemia, 101%; with CCRF-CEM leukemia, 106%.

As for `CC1=CC(=O)CCC12CCOC2=O` (stereo not drawn), the growth is 98.7% with HCT-15 colon; 101% in the experiment with HT29 colon; 91.3% with SNB-75 CNS; 99.1% in the experiment on U251 CNS; 111% in the experiment on PC-3 prostate; 103% in the experiment with SK-MEL-5 melanoma. Also, the growth with UACC-62 melanoma was 87%; in the experiment on LOX IMVI melanoma, 95.6%; with SK-MEL-28 melanoma, 95.9%; with SK-MEL-2 melanoma, 125%; in the experiment on EKVX NSCLC it was 91.4%; in the experiment with SN12C renal it was 95.2%. In addition, the growth is 92% with TK-10 renal; 101% in the experiment on ACHN renal; 91.3% with CAKI-1 renal; 91.7% in the experiment with A498 renal; 86.5% in the experiment on HL-60(TB) leukemia; 82.4% in the experiment on CCRF-CEM leukemia.

For the compound `O=C1NC(=O)C(=C/C=C/c2ccccc2)C(=O)N1`, the growth with HCT-15 colon is 8.86% (active); in the experiment with HT29 colon, -71.6% (active); in the experiment on SNB-19 CNS, 53.8%; in the experiment on U251 CNS it was 7.65% (active); in the experiment with PC-3 prostate, 27.7%; with SK-MEL-5 melanoma it was 80.9%. Also, the growth in the experiment on UACC-62 melanoma is -11.9% (active); in the experiment on LOX IMVI melanoma it was -64.4% (active); with SK-MEL-28 melanoma, -34.7% (active); with SK-MEL-2 melanoma it was 74.2%; with EKVX NSCLC, 84.1%; in the experiment on SN12C renal, -10.6% (active). Also, the growth with TK-10 renal was 14.8%; with ACHN renal it was 2.5% (active); in the experiment on CAKI-1 renal, -12.7% (active); in the experiment with A498 renal, 106%; in the experiment with HL-60(TB) leukemia, -5.93% (active).

Take `O=C1CCCCC1CN1CCCCC1` (stereo not drawn): the growth in the experiment with HCT-15 colon was 99.9%; in the experiment on HT29 colon it was 85.3%; in the experiment with SNB-75 CNS, 109%; in the experiment on U251 CNS, 100%; with PC-3 prostate, 97.8%; in the experiment with SK-MEL-5 melanoma, 104%. In addition, the growth was 99.4% with UACC-62 melanoma; 95.4% in the experiment on LOX IMVI melanoma; 104% with EKVX NSCLC; 99.9% in the experiment on SN12C renal; 88.7% with UO-31 renal; 90.4% with TK-10 renal. For the same compound, the growth was 102% with ACHN renal; 102% in the experiment on CAKI-1 renal; 96.6% in the experiment on A498 renal; 93.4% in the experiment on HL-60(TB) leukemia; 98.7% with CCRF-CEM leukemia.

Take `O=C1C=C(N2CC2)c2ccccc2C1=O`: the growth in the experiment on HCT-15 colon was 79.6%; in the experiment on HT29 colon it was 73.4%; with SNB-75 CNS, 90.2%; in the experiment on U251 CNS, 65.3%; in the experiment on PC-3 prostate, 44.3%; in the experiment with SK-MEL-5 melanoma, 59.7%. In addition, the growth is 97.8% in the experiment with UACC-62 melanoma; 39% with LOX IMVI melanoma; 90.7% in the experiment on SK-MEL-2 melanoma; 114% in the experiment with EKVX NSCLC; 51.2% with SN12C renal; 53.9% with UO-31 renal. For the same compound, the growth was 118% in the experiment with TK-10 renal; 21% in the experiment with ACHN renal; 32.3% with CAKI-1 renal; 102% with A498 renal; 8.35% (active) with HL-60(TB) leukemia; -11.5% (active) in the experiment on CCRF-CEM leukemia.

On to `Nc1ccc(S(=O)(=O)F)cc1`, for which the growth is 107% in the experiment on HCT-15 colon; 103% in the experiment on HT29 colon; 99.5% with SNB-75 CNS; 105% with U251 CNS; 105% in the experiment on PC-3 prostate; 106% in the experiment with SK-MEL-5 melanoma. Further, the growth with UACC-62 melanoma is 105%; in the experiment on LOX IMVI melanoma, 99.4%; in the experiment on SK-MEL-28 melanoma, 114%; in the experiment with EKVX NSCLC it was 112%; in the experiment with SN12C renal, 105%; in the experiment on UO-31 renal, 86.3%. The growth in the experiment on TK-10 renal was 92.7%; with ACHN renal it was 109%; in the experiment on CAKI-1 renal, 101%; in the experiment on A498 renal, 94.8%; in the experiment on HL-60(TB) leukemia, 91.9%.

Source of the values: PubChem BioAssay (NCI).
